# From PubChem BioAssay
# Rows were chosen to be rich in hits. Some 19% of all compounds tested hit in one or more screens of this group.
# DT40 TDP1 CPT – DT40-hTDP1 cell growth loss with CPT; chicken DT40 Tdp1-/-;hTDP1 cells + 20 nM CPT, ATP luminescence, 48 h; Potency, µM (top dose mostly 46.2 µM), for the others: at the top dose activity change, negative = growth inhibition, most hits filed as inhibitors; hit rate 12% among 420,000; AID 686979; further: potency means the concentration at half of the fitted maximal effect; on the % scale 0 is the no-effect control and ±100 the full control effect; nearly all actives have a fitted effect of over 55% in size
#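 Chicken DT40 Tdp1-/- cells complemented with human TDP1, 400 cells/well, exposed to compounds plus 20 nM camptothecin for at least 48 h at 37 C; viability read as ATP content by CellTiter-Glo luminescence.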
# TDP1 cell noCPT – qHTS for Inhibitors of human tyrosyl-DNA phosphodiesterase 1 (TDP1): qHTS in cells in absence of CPT; DT40 Tdp1-/- hTDP1 cells, no CPT, ATP luminescence, 48 h; Potency, µM (highest dose often 46.2 µM), without a hit: at the top dose activity change, negative = growth inhibition, actives largely listed as inhibitors; hit rate 15% among 420,000; AID 686978, 2013; further: potency means the concentration at half of the fitted maximal effect; on the % scale 0 is the no-effect control and ±100 the full control effect; nearly all actives have a fitted effect of over 55% in size
#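 A cellular qHTS used chicken DT40 cells lacking endogenous Tdp1 but carrying stably transfected human TDP1. Compounds were applied without camptothecin, and cell growth kinetics were judged by ATP-dependent luminescence after ≥48 hr.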
# TGFb inhibitor – blocks TGF-b signaling. AID 588855. HepG2 CAGA-GFP TGF-b/SMAD3 reporter, GFP fluorescence, 18 h; TGF-beta stimulated, 500 pg/mL final. Potency, µM (highest dose often 46.1 µM), for inactives: at the top dose activity, negative = inhibition, actives largely listed as inhibitors. hit rate 1.2% among 410,000; further: potency means the concentration at half of the fitted maximal effect; on the % scale 0 is the no-effect control and ±100 the full control effect; nearly all actives have a fitted effect of over 65% in size
#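 HEPG2 CAGA-GFP cells (1000/well, DMEM with 1% FBS) were pre-incubated 2 h at 37 degrees C, given compound by pin tool, then stimulated with TGF-beta at 500 pg/mL final for 18 h before per-cell GFP fluorescence imaging.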
# IL-1B inflam inh – inhibitors of inflammasome signaling (IL-1 beta secretion); THP-1 LPS/ATP IL-1B secretion, AlphaLISA, 16 h; hits give low values; activity change, % at 57.5 µM; hit rate 4.7% among 360,000; AID 743279; in the data active means activity change below about -50%; inconclusive means mostly about -30% to -49%; further: on the % scale 0 is the no-effect control and ±100 the full control effect
#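 THP-1 cells pretreated 1 hr with compounds (up to 57.5 uM final), then stimulated with LPS (250 ng/mL final) plus ATP (1.25 mM final); secreted IL-1B measured by AlphaLISA after 16 hr, decreased signal indicating inhibition.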
# HepG2 viability – kills HepG2 cells in TGF-b inhibitor counter-screen. hit rate 0.76% among 410,000. AID 588856. HepG2 CAGA-GFP viability, ATP luminescence, 18 h. Potency, µM (doses to about 46.1 µM), without a hit: top-dose activity change, negative = cytotoxicity, hits mostly cytotoxic; further: potency means the concentration at half of the fitted maximal effect
#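 HepG2 CAGA-GFP cells (1000/well, DMEM with 1% FBS) received compound, then TGF-beta at 500 pg/mL final, and were incubated 18 hours at 37 degrees C. Viability was read by CellTiter-Glo luminescence. Media-only wells were set as complete cell-killing and DMSO as no toxicity.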
# TDP1 inh – inhibitors of human tyrosyl-DNA phosphodiesterase TDP1. recombinant TDP1, AlphaScreen DNA substrate cleavage. Potency, µM (highest dose often 130 µM), for inactives: top-dose activity change, negative = inhibition, usual class: inhibitors. hit rate 0.28% among 350,000. AID 485290; further: potency means the concentration at half of the fitted maximal effect; on the % scale 0 is the no-effect control and ±100 the full control effect; nearly all actives have a fitted effect of over 40% in size
# Target sequence (Q9NUW8 whole entry, looked up): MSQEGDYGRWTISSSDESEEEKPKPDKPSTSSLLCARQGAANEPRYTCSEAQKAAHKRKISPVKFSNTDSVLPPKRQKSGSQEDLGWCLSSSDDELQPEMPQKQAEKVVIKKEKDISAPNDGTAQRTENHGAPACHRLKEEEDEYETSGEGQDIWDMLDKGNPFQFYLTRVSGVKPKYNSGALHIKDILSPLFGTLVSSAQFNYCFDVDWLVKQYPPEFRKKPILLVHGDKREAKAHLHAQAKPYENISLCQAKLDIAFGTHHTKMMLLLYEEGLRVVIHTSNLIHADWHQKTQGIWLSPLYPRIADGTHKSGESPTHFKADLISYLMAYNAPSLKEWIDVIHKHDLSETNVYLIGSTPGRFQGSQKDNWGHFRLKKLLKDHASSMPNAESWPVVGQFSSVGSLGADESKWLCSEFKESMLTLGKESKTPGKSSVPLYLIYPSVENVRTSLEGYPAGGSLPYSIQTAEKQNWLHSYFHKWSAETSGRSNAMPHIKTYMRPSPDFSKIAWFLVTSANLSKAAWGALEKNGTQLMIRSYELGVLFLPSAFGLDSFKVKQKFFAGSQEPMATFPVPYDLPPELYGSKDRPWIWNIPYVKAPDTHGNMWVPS
#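 Recombinant E. coli-expressed Tdp1 (1 nM) preincubated with compound 15 min at RT, then 5'-biotin/3'-phosphotyrosine-FITC DNA substrate (15 nM) added for 5 min. AlphaScreen beads (10 ug/ml) added, 10 min RT; tyrosine-FITC cleavage read as signal loss.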
# * = called active by the depositor; i = inactive; ? = inconclusive; / = no result shown; ! = a repeat was not active; [ ] = another dose, or the depositor's remark. Unless noted, the call rests on the fitted dose curve; in most records, active means well fitted curve in the direction sought with a large enough effect; inconclusive means small, poorly fitted or top-dose-only effect, or another doubt; inactive means no such curve, though single readings can be large; an effect the other way counts as inactive or inconclusive.
SMILES,DT40 TDP1 CPT,TDP1 cell noCPT,TGFb inhibitor,IL-1B inflam inh,HepG2 viability,TDP1 inh
NC(=S)NN=C1c2cc(OCCN3CCOCC3)ccc2-c2ccc(OCCN3CCOCC3)cc21,16µM*,16µM*,?,-96*,-60%,/
COc1ccc(C(=O)c2[nH]c(N)c(C(=O)NCCc3c[nH]c4ccccc34)c2-c2c(F)cccc2Cl)cc1,16µM*,15µM*,/,-9,/,/
COc1ccc(OCC(=O)Nc2cccc(-c3nc4ccccc4s3)c2C)cc1,?,?,-7%,/,-1%,4%
O=C(Nc1ccccc1-c1cn2c(CN3CCNCC3)csc2n1)c1cnc2ccccc2n1,3.5µM*,5.6µM*,?,/,-105%,/
CCCCOc1ccc(CSCCN)cc1Cl,18µM*,18µM*,?,-83*,-121%,7%
CCN(CC)S(=O)(=O)c1ccc(N2CCOCC2)c(NC(=O)c2cccc(C#N)c2)c1,-12%,-7%,-1%,8,3%,8%
N#CC1(Cc2ccc([N+](=O)[O-])cc2)c2ccccc2C=CN1C(=O)c1ccccc1 (centres undefined),?,15µM*,2%,-20,4%,-3%
Cc1cc([N+](=O)[O-])ccc1NC(=O)CSc1nccn1C,/,/,25%,/,2%,10%
COc1cccc(-c2cc(=O)c3cc(NC(=O)c4ccc(N(C)C)cc4)ccc3[nH]2)c1,0.92µM*,1µM*,?,144,-19%,1%
CNc1ccccc1C(C)(C)c1cc(C)[nH]n1,16µM*,?,-5%,6,0%,-5%
COc1cc([C@@H]2Nc3c(F)cccc3[C@@H]3C=CC[C@@H]32)cc(Br)c1OC,?,?,-25%,/,-10%,/
CCCCN(C=O)c1c(CC)nc2ccc(C(=O)NCCc3c[nH]c4ccccc34)cn12,?,?,-3%,-28,4%,/
OCc1cnc(SCc2cccc(F)c2)n1Cc1ccc(F)cc1,21µM*,?,?,/,-29%,5%
COc1ccc(CCNC(=O)c2cc(-c3ccccc3)nc3ccccc23)cc1OC,/,/,-1%,/,-23%,/
COC(=O)[C@]12CCCCC=C1N(Cc1ccc(Cl)cc1Cl)C(=O)[C@H](CC(=O)N1CCCC1)C2,?,?,/,0,/,/
Nc1ccn([C@@H]2O[C@H](CO)[C@@H](O)[C@@H]2O)c(=O)n1,0.12µM*,0.16µM*,22%,61,-4%,7%
C=C1C(=O)OC2C1CCC(C)=C1C(=O)C3OC3(C)C12 (centres undefined),0.058µM*,0.18µM*,4.5µM*,-104*,4.5µM*,/
CCc1ccc2c(c1)C(c1cccs1)=NNC(c1cccnc1)=N2,-29%,-28%,-7%,-2,-25%,5%
COc1ccc(C(CNC(=O)c2cc(C)oc2C)N2CCOCC2)cc1 (centres undefined),?,?,-10%,-4,-19%,0%
O=C(c1cccs1)N1C[C@@H](n2cc(-c3ccc(F)cc3)nn2)[C@H](O)C[C@@H]1c1ccccc1,15µM*,21µM*,13%,-19,2%,/
COc1ccccc1OCCSc1nnc(C)n1-c1ccccc1,-22%,-13%,5%,0,-8%,4%
COc1cccc(NC(c2nnc(-c3ccccc3)o2)c2ccc(F)cc2Cl)c1 (centres undefined),?,?,-21%,/,-14%,0%[12.3 µM]
c1ccc(-n2nnnc2SCc2cccc(CSc3nnnn3-c3ccccc3)n2)cc1,?,13µM*,?,-10,-21%,1%[56.1 µM]
CN1CCc2c(n(CC(O)CNCc3ccccc3)c3ccccc23)C1=O (centres undefined),8.2µM*,8.2µM*,?,?,-37%,-6%
CC(C)C[C@H]1CN([C@@H](Cc2ccccc2)CN2CCC[C@@H]2CN2C(=O)C(=O)NC[C@@H]2Cc2ccccc2)C(=O)C(=O)N1CC1CCCCC1,21µM*,16µM*,8.9µM*,-59*,20µM*,/
SMILES,DT40 TDP1 CPT,TDP1 cell noCPT,TGFb inhibitor,IL-1B inflam inh,HepG2 viability,TDP1 inh
O=C(Nc1ccccc1)Nc1ccccc1,18µM*!,?,-1%,-1,-26%,-3%
O=C(Nc1ccc(Br)cc1F)c1cc(S(=O)(=O)NCc2ccc(F)cc2)ccc1F,-11%,?,1%,/,-32%,3%
COc1ccc(CNC(=O)c2ccc(NC(=O)N3CCSc4ncccc43)cc2)cc1,?,?,0%,/,-7%,6%
CC(=O)C1=CCC(c2ccco2)N(S(=O)(=O)c2ccc(C)cc2)C1 (centres undefined),?,?,-31%,13,-7%,/
COC(=O)c1sc(-c2ccccc2)cc1NC(=O)Nc1ccc(F)cc1,?,?,?,/,-8%,5%
Cc1ccc(Cl)cc1-n1ncc2c(N3CCCCCC3)ncnc21,5.8µM*,8.2µM*,?,/,-34%,3%
O=C(Nc1ccc2oc(-c3ccccc3F)nc2c1)c1ncn[nH]1,-12%,?,10%,-7,-61%,-3%
Cc1noc(C)c1COC(=O)c1cc(S(=O)(=O)N2CCOCC2)ccc1F,-9%,-27%,4%,-5,-7%,0%
Clc1cccc(CSc2ncnc3c2ncn3C2CCCCO2)c1 (centres undefined),?,16µM*,-6%,-24,2%,/
COc1cccc(-c2cc3nc(Nc4ccc(OC)c(OC)c4)n(C)c(=O)c3s2)c1,?,?,?,?,-10%,/
COc1cccc(CN2Cc3cccc4c3[C@H](C=CC4)CC2=O)c1,?,?,-24%,/,-1%,/
CCN(C(=O)c1cnc(N2CCOCC2)c2ccccc12)c1cc(C)ccc1C,23µM*,?,?,/,-23%,7%
Cc1cccc(-c2nc(CN3CCCC(C(=O)NC4CCCCCC4)C3)c(C)o2)c1 (centres undefined),21µM*,18µM*,11µM*,-66*,-59%,-1%
CCn1c2ccccc2c2cc(/C=N/NC(=O)c3cccc(C)c3)ccc21,29µM*,18µM*,-8%,47,-43%,-5%
O=c1cnnc(N/N=C/c2ccccn2)[nH]1,4.6µM*,3.3µM*,-30%,187,-24%,/
CCOC(=O)C1CCC(CN(Cc2c(Cl)cccc2Cl)S(=O)(=O)c2ccc(F)cc2)CC1 (centres undefined),?,?,?,/,-29%,/
Cc1ccccc1/C=C/c1nc2ccccc2c(=O)[nH]1,16µM*,?,1%,35,-22%,2%
CCOC(=O)c1cc(S(=O)(=O)Nc2ccc(C)cc2Cl)[nH]n1,-20%,-27%,?,/,-2%,4%
